Screening data from PubChem BioAssay.
BAZ2B inh = inhibitors of human BAZ2B bromodomain | 360,000 compounds, 4.4% hits | Q9UIF8 | AlphaScreen BAZ2B-H3K14Ac peptide displacement | Potency, µM (doses to about 114 µM), without a hit: top-dose activity change, negative = inhibition, usual class: inhibitors; also: potency is read from the fitted curve at half-maximal effect; % is scaled to controls: 0 for no effect and ±100 for the full control effect; nearly all actives have a fitted effect of over 60% in size
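Compounds, titrated to a top concentration of 110 uM, were incubated 30 min at room temperature with preformed BAZ2B/acetyl-K14 H3 peptide complex (50 nM each). Proximity signal was measured by AlphaScreen after 20 min with beads.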
HP1b binding inh = HP1-beta chromodomain-methylated histone interaction inhibition. P83916. AlphaScreen HP1-beta / biotin-H3K9me3 peptide binding. Potency, µM (highest dose often 114 µM), without a hit: top-dose activity change, negative = inhibition, usual class: inhibitors. 390,000 compounds, 0.56% hits. AID 540317; also: potency is read from the fitted curve at half-maximal effect; nearly all actives have a fitted effect of over 70% in size
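Compound inhibition of the preformed complex between 50 nM HP1-beta and 50 nM biotinylated H3K9me3 peptide was read by AlphaScreen. Buffer was PBS pH 7.4 with 0.01% Tween-20. Incubations ran 30 min at room temperature, with 10 ug/mL donor/acceptor beads.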
JMJD2A Tudor inh = JMJD2A Tudor domain (human) inhibition | AID 504339 | AlphaScreen JMJD2A-Tudor / H3K4me3 peptide binding | 390,000 compounds, 4.4% hits | Potency, µM (series often up to 114 µM), inactives show top-dose activity change, negative = inhibition, most hits filed as inhibitors | O75164; also: potency is read from the fitted curve at half-maximal effect; % is scaled to controls: 0 for no effect and ±100 for the full control effect; nearly all actives have a fitted effect of over 50% in size
Six1-Eya2 inh = inhibitors of human Six1/Eya2 interaction | Q15475+O00167 | AlphaScreen GST-Six1/His-Eya2 binding, biochemical; hits give low values | activity change, % (test concentration not listed) | 360,000 compounds, 0.56% hits | AID 651725; in the data active = activity change below about -65%; inconclusive = mostly about -30% to -63%; also: % is scaled to controls: 0 for no effect and ±100 for the full control effect
Target sequence (O00167 whole entry, looked up): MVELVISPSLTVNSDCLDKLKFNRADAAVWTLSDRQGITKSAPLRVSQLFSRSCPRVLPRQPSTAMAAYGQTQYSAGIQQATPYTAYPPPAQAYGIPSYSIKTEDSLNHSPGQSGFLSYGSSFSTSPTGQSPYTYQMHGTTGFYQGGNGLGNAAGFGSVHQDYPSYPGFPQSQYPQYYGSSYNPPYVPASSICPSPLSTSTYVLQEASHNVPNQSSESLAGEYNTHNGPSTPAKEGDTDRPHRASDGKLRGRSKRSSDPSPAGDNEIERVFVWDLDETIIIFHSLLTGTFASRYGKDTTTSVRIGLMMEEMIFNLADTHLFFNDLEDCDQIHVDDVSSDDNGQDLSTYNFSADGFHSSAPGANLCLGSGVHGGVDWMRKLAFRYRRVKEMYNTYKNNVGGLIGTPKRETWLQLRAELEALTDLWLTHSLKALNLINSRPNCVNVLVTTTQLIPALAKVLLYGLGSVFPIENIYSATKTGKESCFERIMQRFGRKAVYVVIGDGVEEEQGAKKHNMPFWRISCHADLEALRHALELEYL
Target sequence (Q15475 whole entry, looked up): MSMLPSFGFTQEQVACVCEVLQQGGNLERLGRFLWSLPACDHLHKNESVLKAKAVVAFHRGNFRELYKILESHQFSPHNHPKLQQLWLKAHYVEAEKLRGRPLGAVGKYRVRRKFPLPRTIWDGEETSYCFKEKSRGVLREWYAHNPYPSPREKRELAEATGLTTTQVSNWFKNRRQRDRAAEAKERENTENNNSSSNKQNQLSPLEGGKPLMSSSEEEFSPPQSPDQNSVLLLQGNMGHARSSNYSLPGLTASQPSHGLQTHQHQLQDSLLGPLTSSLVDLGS
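AlphaScreen luminescence read after one hour at 37 °C in darkness. Pin-transferred compounds met GST-Six1 and His-Eya2 protein (5X stock 250 nM/500 nM) plus glutathione donor and Ni-chelate acceptor beads (5X, 50 ug/mL).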
CtBP-E1A blk = inhibitors of CtBP/E1A interaction; AID 651724; AlphaScreen GST-E1A/His-CtBP binding, 1536-well; hits give low values; activity change, % (test concentration not listed); 340,000 compounds, 0.49% hits; in the data active = activity change below about -65%; inconclusive = mostly about -30% to -63%; also: % is scaled to controls: 0 for no effect and ±100 for the full control effect
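Homogeneous bead-based format: GST-tagged E1A captured on glutathione donor beads, His-tagged CtBP on nickel acceptor beads; compounds precede bead addition by 2 h at 37 °C.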
G9a inh = G9a (human) methyltransferase inhibition; Q96KQ7; 350,000 compounds, 8.8% hits; G9a H3K9 monomethylation, AlphaScreen, 2 h; Potency, µM (titrated, usually from 102 µM), inactives show top-dose activity, negative = inhibition, hits mostly inhibitors; also: potency is read from the fitted curve at half-maximal effect; % is scaled to controls: 0 for no effect and ±100 for the full control effect; nearly all actives have a fitted effect of over 75% in size
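Enzyme 20 nM + cpd, 15 min RT; add b-H3K9 pep 500 nM / SAM 20 uM; 2 h RT; anti-H3K9me1 Ab 0.5 ug/mL + SA donor / anti-rabbit acceptor beads 20 ug/mL each, 10 min; AlphaScreen read.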
Numbers without * were called inactive; u = inconclusive; x = not tested or not shown; [ ] = dose if it differs, or a comment. Rows were chosen to be rich in hits. Some 10% of all compounds tested hit in one or more screens of this group. Unless noted, calls follow the shape of the dose curve; as a rule, active = well fitted inhibition curve with a large enough effect; inconclusive = small, poorly fitted or top-dose-only effect; inactive = no such curve, though single readings can be large or run the other way.

SMILES	BAZ2B inh	HP1b binding inh	JMJD2A Tudor inh	Six1-Eya2 inh	CtBP-E1A blk	G9a inh
CC[n+]1ccc2cc(OC)c(OC)cc2c1Cc1ccc(OC)c(OC)c1	79µM*	40µM*	25µM*	-1	-5	22µM*
N#CCCN(C(=O)COC(=O)C12CC3CC(CC(O)(C3)C1)C2)c1ccc(F)cc1	13%	19%	-5%	-1	0	1.4µM*
CCOC(=O)NC(N(O)c1cccc(Cl)c1)C(Cl)(Cl)Cl (stereo unspecified)	-29%	-11%	-26%	2	-2	40µM*
CC12CCC(=O)N1C(C(=O)Nc1nc3ccc(Cl)cc3s1)CS2 (stereo unspecified)	-33%	8%	u	-5	-19	45µM*
CCCn1c(N)c(N(CCOC)C(=O)Cc2ccc(S(=O)(=O)N3CCOCC3)s2)c(=O)[nH]c1=O	0%	15%	-34%	4	15	50µM*
Cc1ccc(C)c(CNC(=O)CCn2cccn2)c1	-10%	104%	-8%	x	x	13%[59 µM]
CCC1NC(C(=O)O)Cc2c1[nH]c1ccccc21 (stereo unspecified)	-12%	-14%	-14%	-11	2	-4%[12.7 µM]
N#Cc1c(NC2CCCCC2)nc(-c2ccco2)c2c1CCCC2	7%	29%	53%	27	16	-11%[12.7 µM]
CN(C)Cc1nc2ccccc2c(=O)n1Cc1nc(-c2cccc([N+](=O)[O-])c2)cs1	-36%	u	u	-4	-1	u
CCN1CC2([N+](=O)[O-])C=CC(=O)C([N+](=O)[O-])(C1)C2CC(=O)c1ccccc1 (stereo unspecified)	u	-6%	u	-9	-4	u
O=C(Nc1cccc(F)c1)C1CCN(S(=O)(=O)c2cccc3nsnc23)CC1	x	0%	-30%	x	x	-17%[59 µM]
Cc1cc(Nc2ccc(Cl)cc2)n2ncnc2n1	4%	46%	-11%	-5	0	x
Cc1cccc(C)c1NC(=O)C(c1ccccc1)N1CCC(Cc2ccccc2)CC1 (stereo unspecified)	x	x	x	-7	2	x
CCc1nc2c(OCc3ccc(C(F)(F)F)cc3)cccn2c1N(C)C(=O)c1ccncc1	x	x	x	-2	0	x
Cc1ccccc1-c1noc(-c2ccc(NCC3CCCO3)c([N+](=O)[O-])c2)n1 (stereo unspecified)	-19%	14%	-8%	x	x	-29%[59 µM]
O=S(=O)(c1cc(Cl)ccc1Cl)N1CCNCC1	10%	18%	-19%	0	5	12%
COc1cccc(N(CC(=O)N2CCCCCC2)S(C)(=O)=O)c1	u	37%	4%	2	4	x
COCCCNC(=S)N1CCN(S(=O)(=O)c2ccc(OC)cc2)CC1	-10%	u	-26%[11.4 µM]	-14	x	17%
Cc1ccc(-c2csc(-c3cc4c([nH]c3=O)CC(c3ccccc3)CC4=O)n2)cc1 (stereo unspecified)	79µM*	15%	89µM*	x	x	2.5µM*
CCOC(=O)N1CCC(NC(=O)c2cnn(-c3ccc(OC)cc3)c2C2CCN(C(=O)OC(C)(C)C)CC2)CC1	5%[57.1 µM]	36%	-2%	x	x	-32%[59 µM]
COc1cc(N)c(Cl)cc1C(=O)OCC(=O)N1c2ccccc2NC(=O)C1(C)C	x	18%[57 µM]	5%	-1	3	x
COc1ccc(C2NC(=O)c3sc(=S)n(-c4ccccc4)c3N2)cc1 (stereo unspecified)	-12%	25%	-13%	-9	-15	-43%[12.7 µM]
CNC(=S)N1N=C(c2ccc(OC)cc2)CC1c1ccc(N(C)C)cc1 (stereo unspecified)	11µM*	-52%	35µM*	u	u	x
Cc1ccc(CNC(=O)CCC2CCCN(C(=O)CCC(F)(F)F)C2)o1 (stereo unspecified)	3%	38%	-8%	1	2	50µM*
COc1ccc(-n2nc(C(=O)O)c3ccccc3c2=O)c(OC)c1	-2%	35%	-8%	4	11	-39%[12.7 µM]
SMILES	BAZ2B inh	HP1b binding inh	JMJD2A Tudor inh	Six1-Eya2 inh	CtBP-E1A blk	G9a inh
O=C(NCc1n[nH]c(=S)n1-c1ccc(Cl)c(Cl)c1)c1ccco1	-8%	18%	50µM*	15	0	8%[12.7 µM]
CO/N=C(\C(=O)N[C@@H]1C(=O)N2C(C(=O)O)=C(COC(C)=O)CS[C@H]12)c1csc(N)n1	x	x	x	x	x	11µM*
O=C(NCSc1ccncn1)c1ccccc1	u	-25%	20µM*	-1	-1	u
CC/C(=C/c1sc2ccc(C)cc2[n+]1CCCS(=O)(=O)[O-])SC	u	81%	0%	-8	6	45µM*
COc1ccc(CCNCC(O)COc2ccc(OC)cc2C(C)(C)C)cc1 (stereo unspecified)	71µM*	u	3.5µM*	-17	-15	45µM*
Cc1nc2sc(C(c3ccco3)N3CC(C)OC(C)C3)c(O)n2n1 (stereo unspecified)	1%	34%	-21%	0	4	25µM*
CCOC(=O)c1[nH]c(C)c(/C(O)=C2\C(=O)C(=O)N(CCCN(C)C)C2c2ccncc2)c1C (stereo unspecified)	-2%	x	x	x	x	17%[59 µM]
S=c1[nH]nc(Cc2cccc3ccccc23)o1	-25%	20%	79µM*	7	-3	2.2µM*
Cc1cc(C)n2nc(CC(=O)NNC(=O)COc3cccc(C)c3C)nc2n1	-11%	35%	-1%	4	x	x
CN1c2ccccc2C(C)(C)[C@]12C=Cc1cc(O)ccc1O2	40µM*	u	56µM*	-25	0	u
CC(Cc1n[nH]c(=S)o1)c1ccccc1 (stereo unspecified)	u	33%	u	3	x	8.9µM*
CC(=O)Nc1cccc2c1OCCO2	9%	29%	-7%	0	4	25%
COc1ccc(NC(=O)/C(Cl)=C(/Cl)S(=O)Cc2ccccc2)cn1 (stereo unspecified)	10%	49%	-9%	u	0	11µM*
O=C(c1cccc(N2C(=O)C3C4C=CC(C4)C3C2=O)c1)N1CCCCCC1 (stereo unspecified)	2%	19%	-1%	0	4	1.3µM*
COC(=O)c1ccc(OCCOc2ccccc2)cc1	5%	46%	17%	30	34	12%[12.7 µM]
CCCCn1c(-c2cccnc2)nc2cc3[nH]c(=O)c(C(C)C)nc3cc21	-6%	47%	-12%	-11	-5	u
O=C(O)C(c1ccccc1)N1C(=O)/C(=C\c2ccc(O)c(O)c2)SC1=S (stereo unspecified)	8.9µM*	25µM*	20µM*	-28	x	7.9µM*
O=C(O)CC12CC3CC(C1)CC(n1ncc(NCC4CCCO4)c(Cl)c1=O)(C3)C2 (stereo unspecified)	-13%	28%	-17%	-9	4	56µM*
CCCC(=O)N(Cc1cc(=O)[nH]c2ccccc12)c1ccccc1OC	-14%	20%	-15%	-5	1	45µM*
